Among the data in PubChem BioAssay (EPA / NIEHS) are AC50 and outcome values, retold here.

A short description of assay [1]: BSK_3C_Proliferation: Cell Proliferation Assessment in the BioMAP Diversity Plus: 3C Assay (AID 2283006).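 For AC50: potency may reflect either rise or fall in cell number versus DMSO.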 The note with it: primary human endothelial cells (HUVEC). The method in brief:
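Proliferation as total protein: sulforhodamine B (0.1%) stain of TCA-fixed subconfluent human umbilical vein endothelial cells, absorbance 560 nm, 48 h after dosing. Activity fitted in both directions against DMSO baseline.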

Read-out in assay [2]: E-selectin (Homo sapiens) (UniProt P16581)
As to the kind of experiment: BSK_3C_Eselectin: BioMAP Diversity Plus: 3C Assay for Eselectin Biomarker Activity (AID 2283015).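 For outcome: cell surface E-selectin protein quantified by ELISA 24 h after dosing.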 The note with it: primary human endothelial cells (HUVEC); actives raise or lower the signal. The method in brief: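 ELISA read-out of E-selectin on endothelial monolayers after 24 h chemical treatment. Human umbilical vein primary cells served as the system, with DMSO defining baseline activity for bidirectional fitting.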

Read-out in assay [3]: Interleukin-1 alpha (IL1a), IL1A (gene 3552)
As to the kind of experiment: BSK_BE3C_IL1a: BioMAP Diversity Plus: BE3C Assay for Interleukin-1 alpha (IL1a) Biomarker Activity (AID 2283016). To be noted: primary human bronchial epithelial cells; actives raise or lower the signal. The method in brief: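 IL-1a measured by ELISA after 24 h treatment of human primary bronchial epithelial cells, with gain or loss of signal fitted versus DMSO. Parallel cultures stained with SRB gauge overt cytotoxicity.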

Read-out in assay [4]: Monocyte Chemoattractant Protein-1 (MCP1), CCL2 (gene 6347)
Description: BSK_3C_MCP1: BioMAP Diversity Plus: 3C Assay for Monocyte Chemoattractant Protein-1 (MCP1) Biomarker Activity (AID 2283017). The note with it: primary human endothelial cells (HUVEC); actives raise or lower the signal. The method in brief:
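ELISA read-out of MCP-1 from human umbilical vein endothelial cell cultures harvested 24 h post-dosing. Gain or loss of signal was fitted relative to DMSO.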

Read-out in assay [5]: Interleukin-8 (IL8), CXCL8 (gene 3576)
Description: BSK_3C_IL8: BioMAP Diversity Plus: 3C Assay for Interleukin-8 (IL8) Biomarker Activity (AID 2283020). The note with it: primary human endothelial cells (HUVEC); actives raise or lower the signal. In short, it runs like this:
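IL-8 was measured by ELISA in HUVEC cultures 24 h after chemical dosing, with gain or loss of signal fitted relative to DMSO. Parallel SRB total-protein staining tracked overt cytotoxicity.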

Assay [6] in a line: BSK_3C_SRB: Viability Assessment in the BioMAP Diversity Plus: 3C Assay (AID 2283023).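 Note: fitted both ways against DMSO so a hit may be signal rise or drop.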 The note with it: primary human endothelial cells (HUVEC). The method in brief: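 Absorbance at 560 nm of sulforhodamine B-stained (0.1%) total protein served as a cytotoxicity readout in human umbilical vein endothelial cells, 24 h after chemical treatment. Signal was fitted bidirectionally relative to DMSO.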

Read-out in assay [7]: Matrix Metallopeptidase 1 (MMP1), MMP1 (gene 4312)
As to the kind of experiment: BSK_BE3C_MMP1: BioMAP Diversity Plus: BE3C Assay for Matrix Metallopeptidase 1 (MMP1) Biomarker Activity (AID 2283024). To be noted: primary human bronchial epithelial cells; actives raise or lower the signal. The method in brief:
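ELISA measurement of MMP-1 after 24 h compound exposure of primary human bronchial epithelial cells. Changes in either direction fitted relative to DMSO; parallel SRB staining checked overt cytotoxicity.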

Read-out in assay [8]: Pselectin, SELP (gene 6403)
As to the kind of experiment: BSK_4H_Pselectin: BioMAP Diversity Plus: 4H Assay for Pselectin Biomarker Activity (AID 2283026). The note with it: primary human endothelial cells (HUVEC); actives raise or lower the signal. In short, it runs like this: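 ELISA of surface P-selectin on HUVEC, 24 h after dosing, with parallel SRB staining (0.1% after 10% TCA fixation, 560 nm) for overt cytotoxicity. Activity fitted in both directions relative to DMSO.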

Assay [9] can be described thus: BSK_4H_SRB: Viability Assessment in the BioMAP Diversity Plus: 4H Assay (AID 2283027).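 For AC50: curves fitted both ways versus DMSO so AC50 may be loss or gain.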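 Note: cells exposed to compound for 24 h before staining.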 The note with it: primary human endothelial cells (HUVEC). In short, it runs like this: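 Cytotoxicity readout: sulforhodamine B (0.1%) staining of total protein after 10% TCA fixation, measured at 560 nm in human umbilical vein endothelium at 24 h. DMSO set the baseline; fitting was bidirectional.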

Assay [10] is described as follows: BSK_BE3C_SRB: Viability Assessment in the BioMAP Diversity Plus: BE3C Assay (AID 2283028).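 For AC50: fitted both ways so AC50 may mark signal gain or loss versus DMSO.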 To be noted: primary human bronchial epithelial cells. The method in brief:
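Cells (human bronchial epithelial, primary) are treated with chemicals, and after 24 h the parallel cultures are fixed in 10% TCA. These are then stained with 0.1% SRB and read at 560 nm. Gain or loss of signal is fitted relative to DMSO.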

Read-out in assay [11]: Thrombomodulin, THBD (gene 7056)
As to the kind of experiment: BSK_3C_Thrombomodulin: BioMAP Diversity Plus: 3C Assay for Thrombomodulin Biomarker Activity (AID 2283029). The note with it: primary human endothelial cells (HUVEC); actives raise or lower the signal. The method in brief:
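ELISA measurement of thrombomodulin on HUVEC surface 24 h after chemical dosing; activity fitted in both directions relative to DMSO vehicle.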

Read-out in assay [12]: Vascular endothelial growth factor receptor 2 (Homo sapiens) (UniProt P35968)
Description: BSK_4H_VEGFRII: BioMAP Diversity Plus: 4H Assay for Vascular endothelial growth factor receptor 2 (VEGFR2) Biomarker Activity (AID 2283031).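 For AC50: cell-surface VEGFR2 protein level quantified by ELISA.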 The note with it: primary human endothelial cells (HUVEC); actives raise or lower the signal. In short, it runs like this:
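ELISA read-out of VEGFRII in primary human umbilical vein endothelium, taken 24 h after chemical treatment. Responses are expressed relative to DMSO, with bidirectional fitting.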

Read-out in assay [13]: Interferon-gamma inducible Protein 10 (IP10), CXCL10 (gene 3627)
Description: BSK_BE3C_IP10: BioMAP Diversity Plus: BE3C Assay for Interferon-gamma inducible Protein 10 (IP10) Biomarker Activity (AID 2283034). The note with it: primary human bronchial epithelial cells; actives raise or lower the signal. The method in brief: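 IP-10 quantified by ELISA in human primary bronchial epithelial cell cultures at 24 hours post-dosing. Gain or loss of signal fitted relative to DMSO; parallel SRB staining assessed overt cytotoxicity.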

Read-out in assay [14]: Urokinase-type plasminogen activator receptor (uPAR), PLAUR (gene 5329)
As to the kind of experiment: BSK_BE3C_uPAR: BioMAP Diversity Plus: BE3C Assay for Urokinase-type plasminogen activator receptor (uPAR) Biomarker Activity (AID 2283039).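 For outcome: cells exposed to compound for one day before measurement.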 To be noted: primary human bronchial epithelial cells; actives raise or lower the signal. The method in brief: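 uPAR levels were measured by ELISA after 24 h compound treatment of primary human bronchial epithelial cells, fitted in both directions relative to DMSO. Parallel SRB staining served as the cytotoxicity read-out.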

Read-out in assay [15]: Interleukin-6 (IL6), IL6 (gene 3569)
As to the kind of experiment: BSK_CASM3C_IL6: BioMAP Diversity Plus: CASM3C Assay for Interleukin-6 (IL6) Biomarker Activity for (AID 2283040). To be noted: primary human coronary artery smooth muscle cells; actives raise or lower the signal.

Read-out in assay [16]: Human Leukocyte Antigen - DR isotype (HLADR), HLA-DRA (gene 3122)
As to the kind of experiment: BSK_CASM3C_HLADR: BioMAP Diversity Plus: CASM3C Assay for Human Leukocyte Antigen - DR isotype (HLADR) Biomarker Activity (AID 2283043).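 Note: cell-surface HLA-DR protein level quantified by ELISA.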 To be noted: primary human coronary artery smooth muscle cells; actives raise or lower the signal.

Read-out in assay [17]: Macrophage colony-stimulating factor (MCSF), CSF1 (gene 1435)
As to the kind of experiment: BSK_CASM3C_MCSF: BioMAP Diversity Plus: CASM3C Assay for Macrophage colony-stimulating factor (MCSF) Biomarker Activity (AID 2283044).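 Note: M-CSF protein amount quantified by ELISA after 24 h exposure.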 The note with it: primary human coronary artery smooth muscle cells; actives raise or lower the signal.

Read-out in assay [18]: Low-density lipoprotein receptor (LDLR), LDLR (gene 3949)
As to the kind of experiment: BSK_CASM3C_LDLR: BioMAP Diversity Plus: CASM3C Assay for Low-density lipoprotein receptor (LDLR) Biomarker Activity (AID 2283045).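 Note: LDLR protein level on the cell surface quantified by ELISA.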 The note with it: primary human coronary artery smooth muscle cells; actives raise or lower the signal.

Read-out in assay [19]: Monocyte Chemoattractant Protein-1 (MCP1), CCL2 (gene 6347)
Description: BSK_CASM3C_MCP1: BioMAP Diversity Plus: CASM3C Assay for Monocyte Chemoattractant Protein-1 (MCP1) Biomarker Activity (AID 2283046).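 Note: MCP-1 level quantified by ELISA 24 h after dosing.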 To be noted: primary human coronary artery smooth muscle cells; actives raise or lower the signal.

The nature of assay [20]: BSK_CASM3C_Proliferation: Cell Proliferation Assessment in the BioMAP Diversity Plus: CASM3C Assay (AID 2283047).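 Note: sub-confluent cells exposed 48 h before staining; fitted both ways against DMSO so gain or loss of cell number.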 The note with it: primary human coronary artery smooth muscle cells.

Molecules are shown by their SMILES. Activity calls are given as the source filed them. Rule for the calls: active = hit-call score of the fitted dose curve at least 0.9, where 1 is the maximum; inactive = score below 0.9.

E-selectin (Homo sapiens), sequence (P16581 whole entry, looked up): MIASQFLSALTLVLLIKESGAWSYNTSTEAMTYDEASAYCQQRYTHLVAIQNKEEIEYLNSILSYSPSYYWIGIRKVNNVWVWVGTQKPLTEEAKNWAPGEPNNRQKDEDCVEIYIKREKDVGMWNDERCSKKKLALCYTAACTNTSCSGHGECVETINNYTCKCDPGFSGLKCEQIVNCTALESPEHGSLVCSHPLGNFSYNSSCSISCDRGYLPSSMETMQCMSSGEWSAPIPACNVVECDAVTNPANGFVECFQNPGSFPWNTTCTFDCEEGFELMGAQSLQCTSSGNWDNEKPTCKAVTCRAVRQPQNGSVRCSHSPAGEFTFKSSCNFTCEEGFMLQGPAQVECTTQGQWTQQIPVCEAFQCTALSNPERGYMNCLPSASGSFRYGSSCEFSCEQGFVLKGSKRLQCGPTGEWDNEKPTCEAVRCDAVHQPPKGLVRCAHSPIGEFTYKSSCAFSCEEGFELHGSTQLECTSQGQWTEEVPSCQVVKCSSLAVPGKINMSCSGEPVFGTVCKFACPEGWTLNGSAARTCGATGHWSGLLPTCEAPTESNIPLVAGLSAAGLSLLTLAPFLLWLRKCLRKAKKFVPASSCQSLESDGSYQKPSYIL

`Cc1ccc(OP(=O)(Oc2ccc(C)cc2)Oc2ccc(C)cc2)cc1` (tested in a mixture with another compound): the AC50 is 7.47 µM (active) in assay [1]; 20 µM (active) in assay [4]; 9.68 µM (active) in assay [6]; 3.35 µM (active) in assay [7]; 3.59 µM (active) in [11]; 4.16 µM (active) in [14]. Moreover, the result in assay [2], in assay [3], in assay [5], in assay [8], in assay [9] and in assay [10] was inactive. In addition, the result in assay [12], in [13], in assay [15], in assay [16], in [17] and in assay [18] was inactive. Also, the result in [19] and in assay [20] was inactive.
With `O=[N+]([O-])C=Cc1ccccc1`, the AC50 in assay [1] was 1.37 µM (active); in [2] it was 6.94 µM (active); in assay [3] it was 2.28 µM (active); in assay [4], 7.71 µM (active); in [5], 10 µM (active); in [6] it was 9.73 µM (active). In addition, the AC50 was 11.3 µM (active) in [7]; 5.78 µM (active) in [8]; 5.27 µM (active) in assay [9]; 24.3 µM (active) in [10]; 2.48 µM (active) in assay [13]; 5.37 µM (active) in [14]. The AC50 is 31.3 µM (active) in assay [15]; 12.1 µM (active) in assay [16]; 20 µM (active) in assay [17]; 25.7 µM (active) in assay [18]; 27.6 µM (active) in [19]; 10.9 µM (active) in assay [20]. Also, the outcome in assay [11] and in assay [12] was inactive.
As to `Clc1ccc(-c2ccccc2)cc1`, the result in [1], in [2], in assay [3], in assay [4], in assay [5] and in [7] was inactive. Besides, the outcome in assay [10], in assay [11], in assay [12], in assay [13], in assay [14] and in assay [15] was inactive. Also, the result in assay [16], in assay [17], in [18], in assay [19] and in assay [20] was inactive. Besides, the results for the AC50 in assay [6], in [8] and in assay [9] were 30.9 µM (active), 28.2 µM (active) and 35.3 µM (active), respectively.
For the molecule `COC(C)(C)CCC[C@H](C)C/C=C/C(C)=C/C(=O)OC(C)C`, the AC50 was 26 µM (active) in [1]; 28.7 µM (active) in [2]; 7.52 µM (active) in assay [3]; 36.9 µM (active) in [4]; 31.1 µM (active) in assay [6]; 20 µM (active) in assay [7]. Besides, the AC50 was 25.6 µM (active) in assay [8]; 32.4 µM (active) in assay [9]; 32 µM (active) in assay [12]; 20 µM (active) in [13]; 20 µM (active) in [16]; 13.7 µM (active) in [17]. Besides, the AC50 in [18] is 10.2 µM (active); in assay [20], 17.2 µM (active). Moreover, the outcome in [5], in assay [10], in [11], in assay [14], in [15] and in assay [19] was inactive.
For the molecule `CC(C)(C)C(=O)CCl`, the concentration at half-maximal activity (AC50) in assay [1] is 16.9 µM (active); in assay [2], 20 µM (active); in assay [16], 4.45 µM (active); in [17], 0.65 µM (active); in [20], 20 µM (active). In addition, the result in assay [3], in [4], in assay [5], in assay [6], in assay [7] and in assay [8] was inactive. Also, the result in assay [9], in assay [10], in assay [11], in assay [12], in assay [13] and in [14] was inactive. Also, the result in assay [15], in assay [18] and in assay [19] was inactive.
